Screening data (PubChem)
An excerpt weighted towards active compounds, which were near 27% of everything screened.
CYP2C9 act – increases human cytochrome P450 2C9 activity | P11712 | 1.4% of 96,000 active | activation factor at 5 µM | recombinant CYP2C9, luciferin-H conversion, luminescence; hits give high values; factor 1 = untreated enzyme, 0 = blocked;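 active = activation factor of 2 or more for CYP2C9 at a 5 µM dose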;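 note: 0 = sulfaphenazole-blocked wells and 1 = vehicle-only wells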
Cav32 inh – inhibitors of human Cav3.2 T-type calcium channel; Cav3.2-expressing cells, Fluo-4 calcium fluorescence FDSS; hits give low values; B-score at 10 µM; 4% of 100,000 active;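 active = single-dose well whose peak fluorescence ratio is a statistical outlier from its plate by either plate-standardised score or position-corrected B-score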
CYP2C19 act – activators of human cytochrome P450 2C19; activation factor at 5 µM; 96,000 tested, under 10 active; AID 1025; recombinant CYP2C19, luciferin-H EGE luminescence; hits give high values; 0 = fully inhibited enzyme, 1 = untreated enzyme;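 active = activation factor of at least 2 at 5 µM in the primary screen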;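 note: 0 = wells with 2.5 mM tranylcypromine and 1 = vehicle-only wells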
Target sequence (P33261 whole entry, looked up): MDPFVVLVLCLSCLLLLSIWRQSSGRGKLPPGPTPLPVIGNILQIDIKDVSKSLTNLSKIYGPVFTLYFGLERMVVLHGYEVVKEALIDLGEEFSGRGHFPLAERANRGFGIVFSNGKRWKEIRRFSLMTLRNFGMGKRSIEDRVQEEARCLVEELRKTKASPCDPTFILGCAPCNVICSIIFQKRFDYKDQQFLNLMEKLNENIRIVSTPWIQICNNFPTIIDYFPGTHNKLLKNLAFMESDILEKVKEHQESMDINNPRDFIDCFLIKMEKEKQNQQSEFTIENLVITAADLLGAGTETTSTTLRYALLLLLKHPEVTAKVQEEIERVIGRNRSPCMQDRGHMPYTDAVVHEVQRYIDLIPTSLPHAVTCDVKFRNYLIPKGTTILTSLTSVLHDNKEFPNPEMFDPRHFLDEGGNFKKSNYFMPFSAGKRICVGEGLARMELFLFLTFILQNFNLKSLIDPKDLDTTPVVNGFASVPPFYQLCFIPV
CYP2C19 inh – human CYP2C19 inhibition | CYP2C19 Supersomes, luciferin-H EGE luminescence, 30 min | AID 778 | inhibition, % at 5 µM | 21% of 96,000 active;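 active = CYP2C19 inhibition above a set limit at 5 µM in the primary screen, cut at about 50% in these data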;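 note: plate controls were negative control wells for no effect and 2.5 mM tranylcypromine positive control for full effect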
CYP2C9 inh – blocks human cytochrome P450 2C9 | CYP2C9 Supersomes, luciferin-H conversion, luminescence | inhibition, % at 5 µM | AID 777 | P11712 | 20% of 96,000 active;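 active = blocking of liver enzyme CYP2C9 beyond about 50% at 5 µM, limit read from the data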
Starred values were filed as active, the others as inactive.

Results for CC(C)OC(=O)c1cc2c(ccn2C)n1CC(=O)N1CCC(Cc2ccccc2)CC1 ?
CYP2C9 act: 0.6; Cav32 inh: -7.86*; CYP2C19 act: 0.7; CYP2C19 inh: 30.5; CYP2C9 inh: 38.5

What do the screens show for `CCOC(=O)c1cc2c(=O)n3ccccc3nc2n(Cc2ccccc2)c1=N`?
CYP2C9 act: 0.8; Cav32 inh: -1.18; CYP2C19 act: 0.8; CYP2C19 inh: 15.0; CYP2C9 inh: 19.2

What do the screens show for `CCNC(=O)[C@@H]1CCCN1C(=O)[C@H](CCCN=C(N)N)NC(=O)[C@H](CC(C)C)NC(=O)[C@@H](CC(C)C)NC(=O)[C@H](Cc1ccc(O)cc1)NC(=O)[C@H](CO)NC(=O)[C@H](Cc1c[nH]c2ccccc12)NC(=O)[C@H](Cc1cnc[nH]1)NC(=O)[C@@H]1CCC(=O)N1`?
Cav32 inh: -0.546

How did O=C(NCc1ccccn1)Nc1cccc(NC(=O)NCc2ccccn2)c1 do in these assays?
CYP2C9 act: 1.2; Cav32 inh: 0.663; CYP2C19 act: 1.1; CYP2C19 inh: -8.1; CYP2C9 inh: -15.2

What do the screens show for `Cc1ccc(NC(=O)CCC(=O)NNC(=O)c2cccs2)c(C)c1`?
CYP2C9 act: 1.1; Cav32 inh: -1.45; CYP2C19 act: 1.1; CYP2C19 inh: -7.0; CYP2C9 inh: -5.7

What do the screens show for `OCn1ncn(-c2ccccc2)c1=S`?
CYP2C9 act: 0.9; CYP2C19 act: 0.9; CYP2C19 inh: 11.2; CYP2C9 inh: 7.6

What do the screens show for `CCOC(=O)[C@@H]1[C@H]2COc3ccc(Br)cc3[C@@H]2N2C(=O)N(c3cccc(F)c3)C(=O)[C@]12C`?
Cav32 inh: -1.7

How did COc1ccc(CNc2nc3nc(-c4ccccc4)cc(=O)n3[nH]2)cc1OC do in these assays?
CYP2C9 act: 1; Cav32 inh: -0.214; CYP2C19 act: 1.1; CYP2C19 inh: -10.4; CYP2C9 inh: -2.4

Results for CCCCCC(C(=O)O)C(C)CC(=O)NC1CCCCC1 (stereo unspecified) ?
CYP2C9 act: 0.9; Cav32 inh: 0.349; CYP2C19 act: 1; CYP2C19 inh: 2.3; CYP2C9 inh: 12.9

Results for CCCC(=O)c1c[nH]c(C(=O)NCc2ccco2)c1 ?
CYP2C9 act: 1; Cav32 inh: 0.16; CYP2C19 act: 0.9; CYP2C19 inh: 11.4; CYP2C9 inh: 4.3

What do the screens show for `COC(=O)[C@@H](NC(=O)N1CCN(c2cccc(C(F)(F)F)c2)CC1)C(C)C`?
CYP2C9 act: 1.6; Cav32 inh: -2.68; CYP2C19 act: 0.5; CYP2C19 inh: 53.1*; CYP2C9 inh: -57.5

Results for CCC(C)NC(=O)c1ccccc1NC(=O)CN(c1ccc(OC)cc1)S(C)(=O)=O (stereo unspecified) ?
CYP2C9 act: 0; Cav32 inh: 0.542; CYP2C19 act: 0.3; CYP2C19 inh: 72.3*; CYP2C9 inh: 97.9*

What do the screens show for `CC1CN(C(=O)COc2ncnc3ccccc23)CC(C)O1` (stereo unspecified)?
CYP2C9 act: 1; Cav32 inh: -0.158; CYP2C19 act: 1; CYP2C19 inh: -4.5; CYP2C9 inh: -1.5

Results for CC1=Nc2ccccc2/C1=C\c1nc(-c2ccc(C(F)(F)F)cc2)oc1O ?
CYP2C9 act: 1.1; Cav32 inh: -0.235; CYP2C19 act: 1.1; CYP2C19 inh: -5.4; CYP2C9 inh: -15.0

Results for CCCCCC(C)NC(=O)c1ccoc1C (stereo unspecified) ?
Cav32 inh: 0.299

Results for Cc1ccc(-n2nc(C)c3c2OC(N)=C(C#N)C3c2ccc(C)o2)cc1 (stereo unspecified) ?
Cav32 inh: 0.616

What do the screens show for `Nc1c(Br)cc(Br)c(N2CCCC2=O)c1Br`?
CYP2C9 act: 4.3*; Cav32 inh: 0.569; CYP2C19 act: 0.5; CYP2C19 inh: 54.4*; CYP2C9 inh: -326.9

How did CCN(CCCNC(=O)CCc1nc(-c2ccc(OC)cc2)no1)c1cccc(C)c1 do in these assays?
CYP2C9 act: 0.1; Cav32 inh: -8.81*; CYP2C19 act: 0.1; CYP2C19 inh: 93.3*; CYP2C9 inh: 87.2*

What do the screens show for `C=CCn1c(N)c(C(=O)OC(C)(C)C)c2nc3ccccc3nc21`?
CYP2C9 act: 0.2; Cav32 inh: 0.925; CYP2C19 act: 0.4; CYP2C19 inh: 63.4*; CYP2C9 inh: 76.8*

How did Cc1nc(CC(=O)c2ccc(O)cc2O)cs1 do in these assays?
CYP2C9 act: 0.8; Cav32 inh: 0.453; CYP2C19 act: 0.8; CYP2C19 inh: 22.9; CYP2C9 inh: 25.0

How did Cc1cccc(NC(=O)c2ccccc2NC(=O)Cc2ccccc2)c1C do in these assays?
Cav32 inh: 0.0577

Results for COC(=O)c1ccc(COc2nc(C)cc(C)c2C#N)o1 ?
CYP2C9 act: 0.8; Cav32 inh: -0.741; CYP2C19 act: 0.3; CYP2C19 inh: 70.4*; CYP2C9 inh: 23.5

What do the screens show for `CCCCNC(=O)OCC(CC)NC(=O)OC(C)C` (stereo unspecified)?
CYP2C9 act: 0.8; Cav32 inh: 0.0806; CYP2C19 act: 0.5; CYP2C19 inh: 53.0*; CYP2C9 inh: 19.5

What do the screens show for `Cc1nc2ncnn2c(C)c1CCC(=O)NCCC1=CCCCC1`?
CYP2C9 act: 0.9; Cav32 inh: 0.931; CYP2C19 act: 0.9; CYP2C19 inh: 6.5; CYP2C9 inh: 6.9

How did CCOc1ccc(C(=O)CCc2nc3ccccc3s2)cc1 do in these assays?
CYP2C9 act: 0.1; Cav32 inh: -3.49; CYP2C19 act: 0.4; CYP2C19 inh: 56.4*; CYP2C9 inh: 90.7*

Results for O=C(c1ccc(Cl)cc1Cl)N1CCC(c2nc3c(nnn3Cc3ccco3)c(=O)[nH]2)CC1 ?
CYP2C9 act: 0.4; Cav32 inh: -0.881; CYP2C19 act: 1; CYP2C19 inh: 4.4; CYP2C9 inh: 59.2*

Results for CCOc1ccc(C2C(C(=O)c3ccco3)=C(O)C(=O)N2CCCn2ccnc2)cc1 (stereo unspecified) ?
CYP2C9 act: 0.5; Cav32 inh: 0.127; CYP2C19 act: 0.9; CYP2C19 inh: 6.2; CYP2C9 inh: 48.7

Results for Cc1ccc(N(C(=O)Cn2nnc(-c3ccc(F)cc3)n2)C(CC(C)C)C(=O)NCC2CCCO2)cc1 (stereo unspecified) ?
CYP2C9 act: 0.6; Cav32 inh: -7.37*; CYP2C19 act: 0.8; CYP2C19 inh: 23.3; CYP2C9 inh: 40.0

Results for COc1ccc2oc(=N)c(-c3nnc4n3CCCCC4)cc2c1 ?
CYP2C9 act: 0.9; Cav32 inh: 0.219; CYP2C19 act: 1.1; CYP2C19 inh: -9.2; CYP2C9 inh: 12.8

Results for CC1=CCC(C(=O)N/N=C/c2cccs2)C(c2ccc(F)cc2)C1 (stereo unspecified) ?
CYP2C9 act: 0.6; Cav32 inh: -5.28*; CYP2C19 act: 0.6; CYP2C19 inh: 39.3; CYP2C9 inh: 44.0

What do the screens show for `O=C(CN1CCCCCC1)N1c2ccccc2C=Cc2ccccc21`?
CYP2C9 act: 0.8; Cav32 inh: 0.34; CYP2C19 act: 0.5; CYP2C19 inh: 51.2*; CYP2C9 inh: 15.5

What do the screens show for `Cc1c2cc(O)c(=O)cc-2oc2cc(O)c(O)cc12`?
CYP2C9 act: 0.2; Cav32 inh: -3.9*; CYP2C19 act: 0.7; CYP2C19 inh: 25.2; CYP2C9 inh: 81.6*

How did CC(C)NC(=O)Cn1c(SCC(=O)N2c3ccccc3CC2C)nc2ccccc21 (stereo unspecified) do in these assays?
CYP2C9 act: 0.1; Cav32 inh: 0.2; CYP2C19 act: 0.4; CYP2C19 inh: 60.6*; CYP2C9 inh: 91.1*
